# Source: publication PMC4336329 (PLoS ONE, 2015)
# Screen size: about 310,000 compounds; about 14,000 (4.5%) showed an effect of 50% or more. The effect is printed as a negative number. This is one part of a sample in which strong results are shown more often than they occur.
# Biological target: human ether-à-go-go-related gene (hERG) potassium channel (human, UniProt Q12809)
# Assay: primary screen, population patch clamp on CHO cells stably expressing hERG; higher = less effect of the substance
# 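Further: peak tail current of the secondary pulse compared with the same well before compound.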
# Sequence of human ether-à-go-go-related gene (hERG) potassium channel (Q12809 whole entry, looked up): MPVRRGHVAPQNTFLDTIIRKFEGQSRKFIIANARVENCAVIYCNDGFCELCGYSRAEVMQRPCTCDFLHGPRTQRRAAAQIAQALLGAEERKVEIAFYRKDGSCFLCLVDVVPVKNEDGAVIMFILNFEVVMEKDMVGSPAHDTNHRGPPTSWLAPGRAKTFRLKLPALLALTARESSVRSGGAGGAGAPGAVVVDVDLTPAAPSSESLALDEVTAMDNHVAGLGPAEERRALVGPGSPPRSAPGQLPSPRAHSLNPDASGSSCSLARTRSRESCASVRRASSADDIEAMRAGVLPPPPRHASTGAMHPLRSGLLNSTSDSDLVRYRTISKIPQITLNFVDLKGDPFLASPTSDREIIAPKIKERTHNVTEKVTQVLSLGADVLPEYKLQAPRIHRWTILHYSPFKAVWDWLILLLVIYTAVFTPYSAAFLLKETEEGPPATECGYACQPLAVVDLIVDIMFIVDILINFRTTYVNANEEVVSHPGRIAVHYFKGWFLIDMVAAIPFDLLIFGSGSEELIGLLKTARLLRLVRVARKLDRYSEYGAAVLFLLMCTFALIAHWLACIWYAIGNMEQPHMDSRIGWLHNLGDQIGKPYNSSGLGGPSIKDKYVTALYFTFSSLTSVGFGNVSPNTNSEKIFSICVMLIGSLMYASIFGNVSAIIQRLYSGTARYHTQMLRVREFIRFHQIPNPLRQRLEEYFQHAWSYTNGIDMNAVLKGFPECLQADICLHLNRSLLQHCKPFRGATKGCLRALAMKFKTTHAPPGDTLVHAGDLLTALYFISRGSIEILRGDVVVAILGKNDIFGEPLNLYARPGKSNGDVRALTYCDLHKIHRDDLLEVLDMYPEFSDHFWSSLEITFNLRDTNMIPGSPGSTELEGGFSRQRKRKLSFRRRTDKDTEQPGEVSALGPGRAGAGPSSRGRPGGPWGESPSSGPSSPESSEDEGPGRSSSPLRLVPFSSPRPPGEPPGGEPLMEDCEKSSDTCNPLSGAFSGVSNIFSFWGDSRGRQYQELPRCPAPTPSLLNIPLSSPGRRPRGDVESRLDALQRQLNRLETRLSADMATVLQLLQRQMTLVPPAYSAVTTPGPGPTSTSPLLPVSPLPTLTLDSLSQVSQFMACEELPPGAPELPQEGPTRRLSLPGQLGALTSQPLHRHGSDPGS
row,Compound,"hERG current change (%, negative = inhibition) at 10uM [%]"
1,COC(=O)c1c(C)n(Cc2ccccc2)c2ccc(O)cc12,14.8
2,CCCCC(=O)N1CCN(c2nc3ccc(F)cc3s2)CC1,-65.3
3,CCSc1sccc1C1C(C#N)=C(N)N(c2cccnc2)C2=C1C(=O)CCC2 (stereo not drawn),-31.5
4,COc1ccccc1CN1C[C@@H]2C[C@@H](c3ccc(C)cc3)N3CCC[C@@]23C1=O,-43.6
5,O=C(NCCS(=O)(=O)N1CCN(c2ccccc2)CC1)C1CC(=O)N(c2ccc(F)cc2)C1 (stereo not drawn),-1.02
6,O=C(O)c1ccc(CSc2nnc(-c3ccc(Cl)cc3)o2)cc1,26.5
7,Cc1c(NC(=O)c2cnn3cccnc23)c(=O)n(-c2ccccc2)n1C,4.45
8,COc1cccc(-c2nnc(SCc3ccc(C#N)cc3)n2Cc2ccco2)c1,-70.3
9,O=C(Nc1cccc(F)c1)C1CCN(C(=O)c2ccco2)CC1,-26.4
10,COc1cc(/C=C2/C(=N)N3N=C(CC(=O)N4CCOCC4)SC3=NC2=O)ccc1OC(C)c1ccccc1 (stereo not drawn),11.7
11,O=C(Nc1ccccc1C(=O)Nc1ccc2c(c1)OCO2)c1cccs1,3.6
12,O=C(O)c1cc(S(=O)(=O)NCc2ccco2)c(Cl)cc1Cl,14.9
13,Cc1ccc(OCC(=O)NCC(=O)Nc2ccc(F)cc2)c([N+](=O)[O-])n1,-40.3
14,CC(NC(=O)c1ccc(NC2=NC3CS(=O)(=O)CC3S2)cc1)c1ccccc1 (stereo not drawn),12.9
15,O=C(NCCc1c[nH]c2ccccc12)c1ccc(Cl)cc1,-12.7
16,CCN(CC)CCCN(Cc1cc2cc3c(cc2[nH]c1=O)OCCO3)C(=O)Nc1ccccc1,-41.7
17,CC(C)Oc1ccc(/C(O)=C2/C(=O)C(=O)N(CCN3CCOCC3)C2c2ccccc2)cc1 (stereo not drawn),13.6
18,Cc1nccn1CC(O)COc1ccc([N+](=O)[O-])cc1 (stereo not drawn),-66.2
19,Cn1c(CN2CCCC2)nc2cc(NS(=O)(=O)c3ccc(Cl)cc3)ccc21,-61.7
20,Cl.Oc1ccccc1Nc1nc(NCc2ccccc2)c2ccccc2n1,-1.42
21,Cc1oc(-c2ccccc2)nc1CS(=O)CC(=O)O (stereo not drawn),10.2
22,CCn1c(SCC(=O)Nc2cccc(NC(=O)c3ccco3)c2)nnc1-c1cccs1,-79.8
23,O=S(=O)(c1cccc2nsnc12)N1CCc2ccccc2C1,-34.8
24,COc1ccc(CCC(=O)Nc2cc(Cl)ccc2N2CCN(C)CC2)cc1,-50.1
